Records with an inconclusive call do not appear. Calls of active or inactive are those of the source.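 Rule for the calls, unless noted: active = viability loss from added drug above about 55%, and viability with drug at most 40%, in both replicates (limit read from the data, passing the limit was not always enough); inconclusive = both conditions met in only one replicate; inactive = neither replicate meets both conditions.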
Legend:
[1] = Her2 expression decrease, cell viability multiplex – SKBR3 breast tumor cells, AlphaScreen, ATP viability, primary screen (AID 461;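 active = Her2 level under about 52% in both replicate screens, with viability over 70% of control, limit read from the data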;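 for Her2 level: lower value means less Her2 protein in the cells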;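 for viability: percent of carrier control wells set as 100% viability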); settings: SKBR3 Her2 protein level, 18-24 h, measured here: SKBR3 viability, ATP luminescence, at 10 µM
[2] = biological target: Receptor tyrosine-protein kinase erbB-2 (Homo sapiens) (UniProt P04626); test: as above; settings: 18-24 h, at 10 µM, stronger effect = lower value
Sequence of Receptor tyrosine-protein kinase erbB-2 (Homo sapiens) (P04626 whole entry, looked up): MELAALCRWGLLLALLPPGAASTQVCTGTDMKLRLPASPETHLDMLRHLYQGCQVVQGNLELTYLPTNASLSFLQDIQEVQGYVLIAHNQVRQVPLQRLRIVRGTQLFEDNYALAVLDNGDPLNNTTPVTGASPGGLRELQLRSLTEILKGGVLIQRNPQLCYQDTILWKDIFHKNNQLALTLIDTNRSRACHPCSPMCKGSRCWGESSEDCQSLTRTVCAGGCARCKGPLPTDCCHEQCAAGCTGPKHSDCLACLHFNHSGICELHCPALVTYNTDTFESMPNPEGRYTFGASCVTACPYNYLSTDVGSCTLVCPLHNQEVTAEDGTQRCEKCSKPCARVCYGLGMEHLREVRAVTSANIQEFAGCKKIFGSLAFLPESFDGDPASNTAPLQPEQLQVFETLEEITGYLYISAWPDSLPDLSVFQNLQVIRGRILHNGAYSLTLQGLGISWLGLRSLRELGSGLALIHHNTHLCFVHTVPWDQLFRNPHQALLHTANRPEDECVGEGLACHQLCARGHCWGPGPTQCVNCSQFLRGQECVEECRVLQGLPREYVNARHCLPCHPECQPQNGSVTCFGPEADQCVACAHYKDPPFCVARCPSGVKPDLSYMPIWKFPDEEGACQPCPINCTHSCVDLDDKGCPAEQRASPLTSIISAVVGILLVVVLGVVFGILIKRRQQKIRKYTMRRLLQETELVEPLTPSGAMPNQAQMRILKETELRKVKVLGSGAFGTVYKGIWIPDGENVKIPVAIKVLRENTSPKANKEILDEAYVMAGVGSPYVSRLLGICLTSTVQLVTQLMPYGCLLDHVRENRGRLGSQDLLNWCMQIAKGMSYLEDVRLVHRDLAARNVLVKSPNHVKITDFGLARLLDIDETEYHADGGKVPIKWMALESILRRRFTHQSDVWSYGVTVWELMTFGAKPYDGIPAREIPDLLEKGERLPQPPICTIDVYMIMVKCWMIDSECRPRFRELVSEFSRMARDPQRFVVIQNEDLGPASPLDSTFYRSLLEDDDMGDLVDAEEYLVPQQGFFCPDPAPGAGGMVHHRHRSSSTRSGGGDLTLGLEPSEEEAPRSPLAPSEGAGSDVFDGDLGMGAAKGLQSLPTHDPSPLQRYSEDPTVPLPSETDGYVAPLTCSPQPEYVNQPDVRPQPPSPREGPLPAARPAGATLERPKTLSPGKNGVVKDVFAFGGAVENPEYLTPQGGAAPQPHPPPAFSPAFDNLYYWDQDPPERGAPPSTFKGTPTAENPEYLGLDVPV

[3] = reduced viability of SK-BR-3 breast cancer cells – cell-based, 24 h, human, pilot screen (AID 572;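 active = viability at or below 10% of carrier control in both of two separate runs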;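 note: compound exposure lasted between 18 and 24 h rather than exactly 24 h; 100% = carrier-treated control wells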); settings: SK-BR-3 viability, CellTiter-Glo luminescence, at 10 µM, stronger effect = lower value
[4] = HUVEC growth inhibition – cell-based, human, primary screen (AID 575;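 active = viability at or below 30% in both replicate assays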;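 note: 100% = median of untreated cell wells with 0.1% DMSO on each plate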); settings: HUVEC proliferation, CellTiter-Glo luminescence, 72 h; at 10 µM; stronger effect = lower value
[5] = H69AR cell proliferation blockers – human, duplicate replicates, primary screen (AID 580;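 active = viability at or under a set limit in both replicates, limit being median viability minus 3 SD, cut at about 48% in these data, passing the limit was not always enough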;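 note: 100% = mean luminescence of untreated wells and 0% = no signal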); settings: H69AR lung tumor cells viability, ATP luminescence, 72 h; at 10 µM; stronger effect = lower value
[6] = MRP1 drug-resistance reversers in H69AR cells – cell-based, doxorubicin co-treatment, pilot screen (AID 601); settings: CellTiter-Glo, 72 h, at 10 µM; for differential viability (reversal): stronger effect = higher value
[7] = yeast transport mutant growth inhibition pilot in 384-well plates, post-Golgi transport modulator project (AID 636; in the data active = inhibition above about 31%); settings: absorbance 615 nm, about 18 h, stronger effect = higher value
[8] = growth suppression of yeast trafficking mutant, preliminary HTS, modulators of trafficking downstream of Golgi apparatus project, 1536-format plate, OD 615 nm (AID 637; in the data active = inhibition above about 30%); settings: yeast transport mutant growth, absorbance 615 nm, 18 h; stronger effect = higher value
[9] = S. cerevisiae growth inhibition in permissive medium (OD615), pilot counter-assay for S. cerevisiae lifespan shortening project, permissive growth control (AID 705;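 active = growth inhibition above 25% in both replicates, a cutoff set 3 SD above the mean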); settings: OD615, 24 h, at 10 µM, stronger effect = higher value
[10] = S. cerevisiae growth inhibition in restrictive medium, OD615, pilot screen, restrictive growth control, yeast lifespan reduction project (AID 706;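 active = growth inhibition above a set limit, 3 SD over mean compound inhibition, in both replicates, cut at about 43% in these data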;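 note: modified DeaD lifespan yeast strain shifted to restrictive glucose medium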); settings: OD615, 48 h, at 10 µM, stronger effect = higher value
[11] = doxorubicin toxicity protection in MRP-1 cells – H69AR cells, CellTiter-Glo, duplicate, MRP-1 activator project, pilot screen (AID 807;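 active = viability increase at or above a cutoff of the median across tested compounds plus 3 SD, cut at about 8.5% in these data, passing the limit was not always enough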;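 note: compound pretreatment 18-22 h then 72 h combined with doxorubicin; 0% = doxorubicin alone and 100% = vehicle without doxorubicin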); settings: H69AR viability with doxorubicin, CellTiter-Glo luminescence; at 10 µM; stronger effect = higher value
[12] = viability of HCT116 without oncogenic beta-catenin – human colon tumor cells, pilot screen (AID 823;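 active = cell viability at or below a set limit in both duplicate runs, the limit being the all-compound median minus 4 SD, cut at about 23% in these data, passing the limit was not always enough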;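 note: 0% = wells killed by 20 µM Hyamine and 100% = untreated DMSO cell wells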); settings: HCT116 beta-catenin knockout viability, CellTiter-Glo, 60 h; at 10 µM; stronger effect = lower value
[13] = viability of PTEN-null HCT116 cells – cell-based, HCT116 clonal line, CellTiter-Glo, pilot screen (AID 824;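 active = viability at or below 27.92% in each of two runs, the all-compound median minus 4 SD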;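 note: 0% = 20 µM Hyamine control and 100% = vehicle cell control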); settings: HCT116 PTEN-deleted viability, 60 h, at 10 µM, stronger effect = lower value
[14] = RAM pathway blockade in budding yeast – dse1pr::URA3 reporter, 5-FOA selection, pilot screen (AID 869;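 active = inhibition over a set limit, the all-compound mean plus 3 SD, in both replicate runs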;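 note: 0% = DMSO wells with no growth and 100% = 10 µM 1-NA-PP1 with full growth; RAM network block rescues cells from 5-FOA so hits raise OD615 growth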); settings: S. cerevisiae dse1pr::URA3 5-FOA growth, OD615, 2 d; at 10 µM; stronger effect = higher value; strain carries analog-sensitive mutant Cbk1 kinase
[15] = RAM signaling pathway blockade in yeast – S. cerevisiae, Pdr1DBD-CYC8 efflux-inhibited sensitized strain, primary screen (AID 1298;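 active = RAM network inhibition above 8.4% in each of two replicates, 3 SD over the compound average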;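 note: 0% = DMSO untreated cells without growth and 100% = 10 µM 1-NA-PP1 full growth; higher means more yeast growth rescued from 5-FOA killing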); settings: S. cerevisiae cbk1-as DSE1-URA3 strain, 5-FOA growth OD615, 2 d; at 50 µM; stronger effect = higher value
[16] = H69AR cells + 2 uM doxorubicin, measured here: viability with 2 uM doxorubicin, stronger effect = lower value
[17] = H69AR cells, compound alone cytotoxicity

CCCS(=O)(=O)N1CCN(C(=O)c2cccnc2)CC1
106%: viability [6, 17]
97%: viability [1]
101%: viability [6, 16]
inactive: Her2 level [2] 98.5% | viability [3] 97% | viability [4] 93.1% | viability [5] 106% | differential viability (reversal) ([6]; H69AR cells + 2 uM doxorubicin) 5.65% | inhibition [7] -0.26% | inhibition [8] -3.77% | growth inhibition [9] -8.47% | growth inhibition [10] -15.8% | viability increase [11] 1.08% | viability [12] 101% | viability [13] 95.2% | inhibition [14] -0.345% | RAM network inhibition [15] 0.42%

Cc1ccccc1CSc1nnc(C)c(=O)[nH]1
92.5%: viability [6, 16]
97.2%: viability [6, 17]
90%: viability [1]
inactive: Her2 level [2] 106% | viability [3] 90% | viability [4] 104% | viability [5] 97.2% | differential viability (reversal) ([6]; H69AR cells + 2 uM doxorubicin) 4.72% | inhibition [7] -3.2% | inhibition [8] -0.17% | growth inhibition [9] -7.61% | growth inhibition [10] -2.98% | viability increase [11] -1.7% | viability [12] 98.8% | viability [13] 99% | inhibition [14] 0.815% | RAM network inhibition [15] 1.17%

O=C(OCCN=C1NS(=O)(=O)c2ccccc21)C1CC(=O)N(c2ccc(Cl)cc2)C1 (stereo not given)
87.4%: viability [6, 16]
inactive: Her2 level [2] 99.5% | viability [3] 114% | viability [4] 106% | viability [5] 93.2% | differential viability (reversal) ([6]; H69AR cells + 2 uM doxorubicin) 5.78% | inhibition [7] -3.25% | inhibition [8] -1.67% | growth inhibition [9] 6.61% | growth inhibition [10] -8.43% | viability increase [11] -0.51% | viability [12] 107% | viability [13] 101% | inhibition [14] 0.695% | RAM network inhibition [15] -0.53%
114%: viability [1]
93.2%: viability [6, 17]

O=C(Cn1nc(Cc2ccncc2)c2ccccc2c1=O)N1CCc2ccccc2C1
83%: viability [1]
inactive: Her2 level [2] 100% | viability [3] 83% | viability [4] 95.3% | viability [5] 96.5% | differential viability (reversal) ([6]; H69AR cells + 2 uM doxorubicin) 5.38% | inhibition [7] -0.27% | inhibition [8] -3.77% | growth inhibition [9] -1.69% | growth inhibition [10] 3.79% | viability increase [11] -2.78% | viability [12] 103% | viability [13] 103% | inhibition [14] 1.33% | RAM network inhibition [15] 3%
91.1%: viability [6, 16]
96.5%: viability [6, 17]

COc1ccc(C2CC(c3ccc(C)cc3)Nc3ncnn32)cc1 (stereo not given)
106%: viability [1]
86.1%: viability [6, 16]
101%: viability [6, 17]
inactive: Her2 level [2] 96.5% | viability [3] 106% | viability [4] 105% | viability [5] 101% | differential viability (reversal) ([6]; H69AR cells + 2 uM doxorubicin) 14.9% | inhibition [7] -0.27% | inhibition [8] 3.28% | growth inhibition [9] 2% | growth inhibition [10] 20% | viability increase [11] -0.88% | viability [12] 104% | viability [13] 88.7% | inhibition [14] 1.41% | RAM network inhibition [15] 0.05%

CCOCC(=O)Nc1nc2c(s1)C(=O)CC(C)(C)C2
83.7%: viability [6, 17]
90.3%: viability [6, 16]
inactive: Her2 level [2] 108% | viability [3] 80.5% | viability [4] 97% | viability [5] 83.7% | differential viability (reversal) ([6]; H69AR cells + 2 uM doxorubicin) -6.59% | inhibition [7] -7.73% | inhibition [8] 1.5% | growth inhibition [9] -16.7% | growth inhibition [10] -21% | viability increase [11] -2.68% | viability [12] 97.3% | viability [13] 93% | inhibition [14] 2.79% | RAM network inhibition [15] 0.05%
80.5%: viability [1]

COc1ccccc1N(CC(=O)NCc1ccccn1)S(C)(=O)=O
91.6%: viability [6, 16]
inactive: Her2 level [2] 105% | viability [3] 126% | viability [4] 89.2% | viability [5] 95.7% | differential viability (reversal) ([6]; H69AR cells + 2 uM doxorubicin) 4.02% | inhibition [7] -1.3% | inhibition [8] -1.17% | growth inhibition [9] -1.19% | growth inhibition [10] -24.7% | viability increase [11] -3.02% | viability [12] 97.3% | viability [13] 91.5% | inhibition [14] 0.815% | RAM network inhibition [15] 4.8%
126%: viability [1]
95.7%: viability [6, 17]

C=C(C)Cn1c(-c2ccccc2)nc2ccccc21
96.1%: viability [6, 17]
80%: viability [1]
inactive: Her2 level [2] 102% | viability [3] 80% | viability [4] 117% | viability [5] 96.1% | differential viability (reversal) ([6]; H69AR cells + 2 uM doxorubicin) 0.815% | inhibition [7] -2.8% | inhibition [8] -1.45% | growth inhibition [9] -10.1% | growth inhibition [10] -9.65% | viability increase [11] -1.92% | viability [12] 80.2% | viability [13] 87.8% | inhibition [14] 1% | RAM network inhibition [15] 5.93%
95.3%: viability [6, 16]

CCOc1ccc2nc(N3CCC(C(=O)N4CCN(C5CCCCC5)CC4)CC3)sc2c1
inactive: Her2 level [2] 83.5% | viability [3] 83% | viability [4] 98.6% | viability [5] 95.7% | differential viability (reversal) ([6]; H69AR cells + 2 uM doxorubicin) 8.46% | inhibition [7] -1.33% | inhibition [8] -4.1% | growth inhibition [9] -0.545% | growth inhibition [10] 8.85% | viability increase [11] -3.43% | viability [12] 55.6% | viability [13] 70.3% | inhibition [14] 1.22% | RAM network inhibition [15] 0.6%
83%: viability [1]
87.2%: viability [6, 16]
95.7%: viability [6, 17]

CCCSc1nnc(N2C(=O)CC(c3ccsc3)C3=C2CCCC3=O)s1 (stereo not given)
inactive: Her2 level [2] 100% | viability [3] 92.5% | viability [4] 93.8% | viability [5] 92.7% | differential viability (reversal) ([6]; H69AR cells + 2 uM doxorubicin) 0.73% | inhibition [7] -5.87% | inhibition [8] -4.5% | growth inhibition [9] -3.18% | growth inhibition [10] -7.41% | viability increase [11] -0.83% | viability [12] 99.4% | viability [13] 89.6% | inhibition [14] 0.25% | RAM network inhibition [15] 7.67%
92.7%: viability [6, 17]
91.9%: viability [6, 16]
92.5%: viability [1]

From PubChem BioAssay
